Assay [1] can be described thus: NCI Yeast Anticancer Drug Screen. Data for the rad50 strain (AID 155).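 Also: 0% = growth of vehicle-only cultures of the same strain.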 The following applies: S. cerevisiae rad50 strain growth inhibition; at 50.0 µM; hits give high values. The method, boiled down:
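Vehicle-treated cultures provide the reference for the growth inhibition reported for compound-exposed, repair-deficient yeast.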

A short description of assay [2]: NCI Yeast Anticancer Drug Screen. Data for the mec2-1 strain (AID 157). To be noted: S. cerevisiae mec2-1 strain, at 50.0 µM, hits give high values. The method, boiled down: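 Cells of the genetically defined mec2-1 yeast strain are incubated with test compound. Inhibition of growth is calculated against vehicle-treated controls.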
Assay [3] in a line: NCI Yeast Anticancer Drug Screen. Data for the sgs1 mgt1 strain (AID 161).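 Also: 0% = growth of cultures given vehicle only.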 To be noted: S. cerevisiae sgs1 mgt1 strain, at 50.0 µM, hits give high values. The method, boiled down: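 Mutant yeast exposed to compound; growth scored against vehicle-only wells.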
The nature of assay [4]: NCI Yeast Anticancer Drug Screen. Data for the cln2 rad14 strain (AID 165).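 Also: 0% = growth equal to vehicle treated cultures.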 The following applies: S. cerevisiae cln2 rad14 strain, at 50.0 µM, hits give high values. The method, boiled down: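 The screen exposed genetically defined yeast (cln2 rad14) to test compounds and scored growth inhibition relative to vehicle-treated controls.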
The nature of assay [5]: NCI Yeast Anticancer Drug Screen. Data for the bub3 strain (AID 167). The following applies: S. cerevisiae bub3 mutant strain, at 50.0 µM, hits give high values. The method, boiled down:
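Mutant yeast screening strain plus compound; vehicle-treated cultures serve as the 0% inhibition reference.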

Assay [6] in a line: NCI Yeast Anticancer Drug Screen. Data for the mlh1 rad18 strain (AID 175). To be noted: S. cerevisiae mlh1 rad18 strain growth inhibition; at 50.0 µM; hits give high values. The method, boiled down:
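Compound-treated yeast growth, normalised to vehicle controls. Strain bears defined DNA repair mutations.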

Molecules are shown by their SMILES. This is part of a sample that, as a whole, favours compounds with a hit. Of some 79,000 tested, about 15% had one in any assay. A number with no mark means an inactive call. The source made the active and inactive calls. Rule as the data show it: active = growth inhibition above about 70%; inactive = the rest.

From PubChem BioAssay (NCI) come the findings set out here.

Turning to `COC(=O)N/N=C/c1ccc(C)cc1`, the growth inhibition in assay [1] was -4.1%; in assay [2] it was -8.05%; in assay [3], -10%; in assay [4], -37.9%; in assay [5] it was -3.9%; in assay [6], -4.1%.

`O=C(O)/C(Cc1ccc([N+](=O)[O-])cc1)=N\O`: the growth inhibition was -4.2% in assay [1]; 6.85% in assay [2]; -25.4% in assay [3]; -16.6% in assay [4]; 17.4% in assay [5]; -2.8% in assay [6].

Take `CCSC(C(O)C(O)C(O)C(O)CO)n1cnc2c(SC)ncnc21` (stereo not drawn): the growth inhibition was 20.1% in assay [1]; -15.3% in assay [2]; 1.05% in assay [3]; -26% in assay [4]; -4.95% in assay [5]; -3.85% in assay [6].

With `NC(N)=NCCCCC(=O)Nc1ccc(S(N)(=O)=O)cc1`, the growth inhibition in assay [1] is 6.15%; in assay [2], -0.65%; in assay [3] it was -13.2%; in assay [4], -6.15%; in assay [5], -3.75%; in assay [6] it was -19.2%.

On to `O=C(c1ccccc1)c1cc(Cl)ccc1NCC(O)COc1ccc(Cl)cc1` (stereo not drawn), for which the growth inhibition in assay [1] is -12.8%; in assay [2] it was 7.05%; in assay [3], -33%; in assay [4] it was -12.6%; in assay [5] it was -0.45%; in assay [6], -10.1%.

On to `O=C(O)c1ccc(C(=O)O)c(C(=O)O)c1.[NH-]C1CCCCC1[NH-].[Pd+2]`, for which the growth inhibition in assay [1] is 11.1%; in assay [2] it was 5.2%; in assay [3] it was 7.9%; in assay [4], 10.6%; in assay [5], 3.95%; in assay [6], 9.65%.

Regarding `O=C(O)C(C(=O)O)C(O)c1c2ccccc2cc2ccccc12` (stereo not drawn), the growth inhibition was -10.3% in assay [1]; 16% in assay [2]; -4.35% in assay [3]; -47.6% in assay [4]; 0.6% in assay [5]; -1.05% in assay [6].

Regarding `COC(=O)C1(C(=O)OC)C2CCCCC21` (stereo not drawn), the growth inhibition was 4.65% in assay [1]; 9.3% in assay [2]; -6.6% in assay [3]; 12.8% in assay [4]; -13.9% in assay [5]; 7.1% in assay [6].

For the molecule `CC1(C)OC(=O)C=C([O-])O1.CC1(C)OC(=O)C=C([O-])O1.O=c1c(O)c(-c2ccc([O-])cc2[O-])oc2cc(O)cc(O)c12.[Ti+4]`, the growth inhibition is -45.6% in assay [1]; 9.05% in assay [2]; -29.4% in assay [3]; -7.85% in assay [4]; -4.55% in assay [5]; -16.2% in assay [6].

Take `COc1ccc(N2C(=O)CCC2=S)cc1`: the growth inhibition in assay [1] was -5.35%; in assay [2], 8.55%; in assay [3] it was 6.8%; in assay [4] it was -4.5%; in assay [5] it was -7.9%; in assay [6], 15.5%.

In the case of `O=Cc1ccc(N2OC(c3ccc([N+](=O)[O-])cc3)C(c3ccc([N+](=O)[O-])cc3)C2c2ccc([N+](=O)[O-])cc2)cc1` (stereo not drawn), the growth inhibition in assay [1] is 13.2%; in assay [2] it was -1.75%; in assay [3], 14.7%; in assay [4] it was 25.4%; in assay [5] it was 0.95%; in assay [6], 28.9%.

On to `COc1ccc(-c2nc(SCC(=O)O)n(-c3ccccn3)c2-c2ccc(OC)cc2)cc1`, for which the growth inhibition is 70.7% (active) in assay [1]; 66.5% in assay [2]; 82.3% (active) in assay [3]; 83.7% (active) in assay [4]; 42.9% in assay [5]; 77.7% (active) in assay [6].

As for `Cc1sc2nc3n(c(=O)c2c1C)N=CN(c1ccccc1)C3`, the growth inhibition in assay [1] is 3%; in assay [2], 4%; in assay [3], 2.1%; in assay [4], -12.8%; in assay [5], -3.5%; in assay [6], -16.7%.

On to `Cc1c(N)cc2c(c1N)C(C)(C)CC2(C)C`, for which the growth inhibition was 1.35% in assay [1]; -2.2% in assay [2]; -0.4% in assay [3]; -6.35% in assay [4]; 11.1% in assay [5]; -4.6% in assay [6].

In the case of `O=S(=O)(Cl)c1c(F)c(F)c(F)c(F)c1F`, the growth inhibition in assay [1] is -31.3%; in assay [2] it was -41.1%; in assay [3], -19.9%; in assay [4], 24.1%; in assay [5], -0.25%; in assay [6], -21.4%.

In the case of `N#CC(CC(=O)c1ccccc1)c1ccccc1Cl` (stereo not drawn), the growth inhibition in assay [1] was 17.2%; in assay [2], 24.9%; in assay [3], 31.3%; in assay [4] it was 17.6%; in assay [5] it was 40.4%; in assay [6], 22%.

On to `CCOC(=O)Cc1nc2ccccc2[nH]c1=O`, for which the growth inhibition was 25% in assay [1]; -11.7% in assay [2]; 1.25% in assay [3]; 0.35% in assay [4]; -6.35% in assay [5]; -17.2% in assay [6].

For the molecule `CNc1ncnc2[nH]ncc12`, the growth inhibition was 18.4% in assay [1]; -0.85% in assay [2]; 6.25% in assay [3]; -18.2% in assay [4]; -7.05% in assay [5]; 1.35% in assay [6].
